This is part of a sample that, as a whole, favours compounds with a hit. Of some 83,000 tested, about 20% had one in any assay.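 96-well plates, one dose, 48 hours. Percent growth reported; active if below 10.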 Values without a mark were called inactive. Active and inactive are the calls of the source.

The test system of the assay is HL-60(TB) leukemia. Kind of assay: NCI-60 one-dose screen, 48 h (100 = growth as untreated, 0 = no growth, -100 = all killed). The following applies: 10 µM unless noted.
In the case of `O=C1C(Cl)=C(NCCCN(CCCNC2=C(Cl)C(=O)c3ccccc3C2=O)C2=C(Cl)C(=O)c3ccccc3C2=O)C(=O)c2ccccc21`, the growth is 37.6%.
The result for `O=C(Nc1ccc(Cl)c(Cl)c1)OCc1ccco1` reads 32.1%; that for `COc1ccc2[nH]c(-c3ccc(Cl)cc3)cc(=O)c2c1`, 75.7%.
Take `N[C@@H]1CCN(C(=O)c2cc3cc(Cl)c(F)c(F)c3[nH]2)C1`: the growth was 97.7%.
Turning to `N#Cc1c(-c2ccc(F)cc2)c(C#N)c2c(C#N)c(N)nn2c1N`, the growth is 99.7%.
On to `Cc1cccc(C[C@H](NC(=O)Nc2ccc(Cl)cc2F)C(=O)N[C@@H]2C(=O)N3C[C@H](O)C[C@H]3C(=O)N3CCN(C)C[C@H]3C(=O)N[C@@H](C)C(=O)N3C[C@H](C)C[C@H]3C(=O)O[C@H]2C)c1`, for which the growth is 32.8%.
For `COc1ccc(C2=Nn3c(nnc3-c3cc(Cl)cc(Cl)c3Cl)SC2)cc1`, the growth is -32% (active).
For the molecule `CCN(CC)CCOc1ccc(Cl)c(C)c1`, the growth was 113%.
Turning to `COc1ccc(-c2c(-c3cc(OC)c(OC)c(OC)c3)noc2N)cc1`, the growth is 12.5%.
The result for `COc1cc(C(=O)/C=C/c2c(Cl)nc3sccn23)cc(OC)c1OC` reads 52.2%; that for `Oc1c(CNCCNCc2cc(Cl)cc(Cc3ccccc3)c2O)cc(Cl)cc1Cc1ccccc1`, -0.262% (active); that for `COc1ccc2c(c1)c(-c1nc(-c3c[nH]c4ccncc34)cs1)cn2C`, -61.5% (active).
The result for `COc1cc(/C=C/C(=O)c2ccc(NC(=O)CSc3nnc(-c4cc(OC)c(OC)c(OC)c4)n3-c3ccccc3)cc2)cc(OC)c1OC` reads 6.87% (active).

The values above are taken from PubChem BioAssay (NCI).
